# Structures can show the parent of a compound that is named as a salt. ± gives the standard deviation of the averaged measurements.
# Legend:
# [1] = tested on: Klebsiella pneumoniae KPC-119; test: percent growth inhibition of drug alone vs DMSO control; higher = more growth inhibition; settings: antibiotic (0.125x MIC): none (0.1% DMSO)
# [2] = tested on: Klebsiella pneumoniae KPC-119; test: percent growth inhibition of drug + antibiotic vs DMSO control; higher = more growth inhibition
# [3] = tested on: Klebsiella pneumoniae NCTC-13439; test: percent growth inhibition of drug alone vs DMSO control; higher = more growth inhibition; settings: antibiotic (0.125x MIC): none (0.1% DMSO)
# [4] = tested on: Klebsiella pneumoniae NCTC-13439; test: percent growth inhibition of drug + antibiotic vs DMSO control; higher = more growth inhibition; settings: antibiotic (0.125x MIC): tigecycline; 7 µM
# [5] = antibiotic (0.125x MIC): colistin, 20 µM
# [6] = antibiotic (0.125x MIC): colistin, 7 µM
compound,measurement,setting,value
C[N+]1([O-])[C@@H]2C[C@@H](OC(=O)[C@H](CO)c3ccccc3)C[C@H]1[C@@H]1O[C@@H]12 (stereo partly drawn) [Scopolamin-N-oxide hydrobromide],percent growth inhibition of drug alone,[1]; 7 µM,-1.08 ± 2.3%
same,percent growth inhibition of drug alone,[1]; 20 µM,-2.41 ± 3.1%
same,percent growth inhibition,[2]; [5],7.85 ± 0.11%
CCn1cc(C(=O)O)c(=O)c2cc3c(cc21)OCO3 [Oxolinic acid],percent growth inhibition of drug alone,[1]; 7 µM,6.34 ± 3%
same,percent growth inhibition of drug alone,[1]; 20 µM,16.3 ± 9.5%
same,percent growth inhibition,[2]; [6],37.9 ± 7.2%
same,percent growth inhibition,[2]; [5],100.2 ± 0.18%
C#CCN(C)[C@H](C)Cc1ccccc1 [Selegiline hydrochloride],percent growth inhibition of drug alone,[1]; 7 µM,-1.33 ± 2.5%
same,percent growth inhibition of drug alone,[1]; 20 µM,0.878 ± 0.49%
same,percent growth inhibition,[2]; [5],4.23 ± 6.9%
O=C([O-])c1ccccc1-c1c2cc(Br)c(=O)cc-2oc2[c]([Hg+])c([O-])c(Br)cc12.[Na+].[Na+].[OH-] [Merbromin],percent growth inhibition of drug alone,[1]; 7 µM,1.39 ± 0.87%
same,percent growth inhibition of drug alone,[1]; 20 µM,7.86 ± 1.4%
same,percent growth inhibition of drug alone,[3]; 7 µM,-0.236 ± 1.4%
same,percent growth inhibition of drug alone,[3]; 20 µM,15.7 ± 0.91%
same,percent growth inhibition,"[2]; antibiotic (0.125x MIC): gentamicin, 7 µM",2.44 ± 4%
same,percent growth inhibition,"[2]; antibiotic (0.125x MIC): meropenem, 20 µM",99.619 ± 0.036%
same,percent growth inhibition,[4],-5.98 ± 14%
C=CCN1CC[C@]23c4c5ccc(O)c4O[C@H]2C(=O)CC[C@@]3(O)[C@H]1C5 [Naloxone hydrochloride],percent growth inhibition of drug alone,[1]; 7 µM,-0.923 ± 1.2%
same,percent growth inhibition of drug alone,[1]; 20 µM,0.247 ± 1.1%
same,percent growth inhibition,[2]; [5],-10.2 ± 2.5%
C[C@]12CC[C@H](O)C[C@@H]1CC[C@@H]1[C@@H]2CC[C@]2(C)C(=O)CC[C@@H]12 [Epiandrosterone],percent growth inhibition of drug alone,[1]; 7 µM,0.561 ± 2%
same,percent growth inhibition of drug alone,[1]; 20 µM,-1.04 ± 0.09%
same,percent growth inhibition,[2]; [6],-6.74 ± 2.2%
